PubChem BioAssay (NCATS)
Inconclusive results are not listed. Calls of active or inactive are those of the source. Unless noted, the call rests on the fitted dose curve; in most records, active means well fitted curve in the direction sought with a large enough effect; inconclusive means small, poorly fitted or top-dose-only effect, or another doubt; inactive means no such curve, though single readings can be large; an effect the other way counts as inactive or inconclusive.

How the values were obtained:
[1] = qHTS assay to identify small molecule inhibitors of chordoma cells - UCH-1 (AID 1259355); further: nearly all actives have a fitted effect of over 55% in size
Method in brief: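 800 cells/well, overnight attach; compounds pinned at 15 concs, then auranofin/camptothecin/doxorubicin/rubitecan/topotecan combo added; 48hr 37 C, 5% CO2; CellTiter-Glo, 30min RT, luminescence.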

[2] = qHTS assay to identify small molecule inhibitors of chordoma cells - UCH-2 (AID 1259356); further: series mostly up to about 46 µM
[3] = P-glycoprotein substrates identified in KB-8-5-11 adenocarcinoma cell line, qHTS therapeutic library screen (AID 1346987); further: series mostly up to about 44 µM; nearly all actives have a fitted effect of over 65% in size
Method in brief: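 Compounds are pinned in dose-response onto KB-8-5-11 cells (500 cells/well, colchicine-free medium) and left 72 h at 37 degree C. CellTiter-Glo luminescence then yields AC50 values.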

[4] = NS1 protein of Zika virus - qHTS assay to identify small molecule inhibitors in human HEK 293 cells (AID 1347053); further: series mostly up to about 46 µM; nearly all actives have a fitted effect of over 55% in size
Method in brief: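 In this cell-based screen, HEK 293 cultures received compound for one hour before Zika MR766 at MOI = 0.5. NS1 was quantified 24 hours later by TR-FRET, normalized to virus-free wells and infected wells.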

[5] = qHTS of pediatric cancer cell lines to identify multiple opportunities for drug repurposing: Primary screen for DAOY cells (AID 1347090); further: series mostly up to about 46 µM; nearly all actives have a fitted effect of over 55% in size
Method in brief: (§1)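 Cell viability, CellTiter-Glo luminescence; 500-1,000 cells/well, 8- or 11-point titration, 48 h compound exposure at 37 degrees C, 5% CO2. Controls: DMSO neutral, bortezomib 2.3 µM final as positive.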

[6] = qHTS of pediatric cancer cell lines to identify multiple opportunities for drug repurposing: Primary screen for SJ-GBM2 cells (AID 1347091)
Method in brief: as §1

[7] = qHTS of pediatric cancer cell lines to identify multiple opportunities for drug repurposing: Primary screen for TC32 cells (AID 1347089); further: nearly all actives have a fitted effect of over 60% in size
Method in brief: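 TC32 cells, 500-1,000/well in growth medium, compound-treated 48 h at 37 °C; viability from CellTiter-Glo luminescence. Primary screen: MIPE 11-point (0.78 nM–46 µM final), NPC 8-point (0.59 nM–46 µM final); confirmatory at 11-point dilutions.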

[8] = Natriuretic polypeptide receptor (hNpr1) antagonism - Pilot counterscreen GloSensor control cell line (AID 1347045; calls by dose curve; further: series mostly up to about 38 µM)
Method in brief: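 Control counterscreen: luciferase cGMP-biosensor HEK293 cells (no Npr1) received compound for 30 min at room temperature after GloSensor substrate loading. Luminescence was measured before and 20 min after soluble guanylyl cyclase activation by 50 uM nitroprusside.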

[9] = biological target: Atrial natriuretic peptide receptor 1 (Homo sapiens) (UniProt P16066); assay: Natriuretic polypeptide receptor (hNpr1) antagonism - Pilot screen (AID 1347049; calls by dose curve;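 further: HEK293 cells with hNpr1 and GloSensor cGMP luciferase stimulated by 0.1 nM hNppA; agonist-evoked cGMP luminescence read 20 min after hNppA addition; series mostly up to about 58 µM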)
Method in brief: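 Receptor antagonism read as cGMP-dependent luminescence in hNpr1/pGS-40F HEK293 cells: pre-read after 30 min compound exposure, post-read 20 min after hNppA agonist at 0.1 nM final, all at room temperature, protected from light; A-71915 titration as control.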

[10] = biological target: Atrial natriuretic peptide receptor 2 (Homo sapiens) (UniProt P20594); assay: Natriuretic polypeptide receptor (hNpr2) antagonism - Pilot subtype selectivity assay (AID 1347050; calls by dose curve)
Method in brief: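 Antagonist mode: compounds (LOPAC1280, seven 1:5 dilutions) added 30 min before 1 nM hNppC stimulation of hNpr2-HEK293 cGMP-sensor cells; luminescence read before and 20 min after agonist at ambient temperature.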

[11] = biological target: T1, Tyrosine-protein phosphatase non-receptor type substrate 1 (Homo sapiens) + Leukocyte surface antigen CD47 (Homo sapiens) (UniProt P78324+Q08722); assay: CD47-SIRPalpha protein protein interaction - LANCE assay qHTS validation (AID 1347057; active means well fitted curve in the direction sought with a large enough effect in the signal ratio, with a control signal flat, not every such curve was filed as active; the % refers to the signal ratio; further: series mostly up to about 38 µM)
Method in brief: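 Inhibition of soluble CD47/SIRPalpha ectodomain association by titrated compounds, measured as 665/615 nm time-resolved FRET ratio after sequential 30 min room-temperature incubations.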

[12] = biological target: T1, Tyrosine-protein phosphatase non-receptor type substrate 1 (Homo sapiens) + Leukocyte surface antigen CD47 (Homo sapiens); assay: CD47-SIRPalpha protein protein interaction - HTRF assay qHTS validation (AID 1347058; active means well fitted curve in the direction sought with a large enough effect in the signal ratio, not every such curve was filed as active; the % refers to the signal ratio; further: series mostly up to about 38 µM)
Method in brief: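 Soluble extracellular domains (6His-CD47, Avi-tag-biotinylated SIRPalpha) in PBS pH 7.4 with 0.05% IGEPAL CA-630. Compounds were preincubated 30 min at RT with CD47 and anti-His-Eu, then SIRPalpha and SAV-XL665 were added. TR-FRET 665/615 ratio.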

[13] = biological target: T1, Tyrosine-protein phosphatase non-receptor type substrate 1 (Homo sapiens) + Leukocyte surface antigen CD47 (Homo sapiens); assay: CD47-SIRPalpha protein protein interaction - Alpha assay qHTS validation (AID 1347059);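 further: bead proximity luminescence from CD47 binding SIRPalpha after compound preincubation with SIRPalpha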
Method in brief: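 AlphaScreen signal between CD47-His (12.5 nM) and biotin-SIRPalpha (25 nM) soluble extracellular domains, bead-captured via Ni-NTA and streptavidin. Compounds, in 7-point titrations, met SIRPalpha 30 min before CD47; PBS pH 7.4 with 0.05% IGEPAL.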

[14] = biological target: Parathyroid hormone/parathyroid hormone-related peptide receptor (Homo sapiens) (UniProt Q03431); assay: qHTS for PTHR1 Agonists: Optimization Screen against the NCGC LOPAC library (AID 1347079);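 further: GloSensor cAMP luminescence in HEK-293 GP2 cells expressing human PTHR1 with IBMX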
Method in brief: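 HEK-293 GP2 cells, PTHR1 + GloSensor cAMP; 3000 cells/well, o/n. Luciferin + IBMX 0.5mM each (stock), 1 hr 37C. Cpd titration, 1 hr 37C. Lum after 15 min RT. Ctrl M-PTH(1-15) top 10uM.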

Measured: Potency

T1 sequence (P78324 whole entry, looked up, the tested form may be a part): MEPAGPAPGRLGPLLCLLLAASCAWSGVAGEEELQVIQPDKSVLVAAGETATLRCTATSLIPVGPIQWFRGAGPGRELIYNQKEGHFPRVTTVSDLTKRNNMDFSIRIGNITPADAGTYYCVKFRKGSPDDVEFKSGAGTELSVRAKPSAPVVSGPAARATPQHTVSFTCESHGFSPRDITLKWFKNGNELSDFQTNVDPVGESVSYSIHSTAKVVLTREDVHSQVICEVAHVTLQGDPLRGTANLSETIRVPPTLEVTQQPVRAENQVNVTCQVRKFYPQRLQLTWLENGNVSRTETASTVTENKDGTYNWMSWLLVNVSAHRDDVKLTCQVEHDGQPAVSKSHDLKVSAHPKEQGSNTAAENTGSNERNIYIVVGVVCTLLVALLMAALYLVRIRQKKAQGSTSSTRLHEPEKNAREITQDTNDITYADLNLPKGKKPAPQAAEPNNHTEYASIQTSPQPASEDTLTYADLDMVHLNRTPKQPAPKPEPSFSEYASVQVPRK
T1 sequence (Q08722 whole entry, looked up, the tested form may be a part): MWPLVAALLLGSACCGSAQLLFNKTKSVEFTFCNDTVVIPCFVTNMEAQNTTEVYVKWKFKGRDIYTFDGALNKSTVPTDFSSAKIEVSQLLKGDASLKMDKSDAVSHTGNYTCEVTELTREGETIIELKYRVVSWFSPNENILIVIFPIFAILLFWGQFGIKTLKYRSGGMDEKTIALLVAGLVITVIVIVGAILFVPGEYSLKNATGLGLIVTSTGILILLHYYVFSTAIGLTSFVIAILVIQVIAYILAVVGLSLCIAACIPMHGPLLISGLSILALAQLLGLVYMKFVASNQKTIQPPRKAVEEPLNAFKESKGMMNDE
Chain of Atrial natriuretic peptide receptor 1 (Homo sapiens) (P16066 whole entry, looked up): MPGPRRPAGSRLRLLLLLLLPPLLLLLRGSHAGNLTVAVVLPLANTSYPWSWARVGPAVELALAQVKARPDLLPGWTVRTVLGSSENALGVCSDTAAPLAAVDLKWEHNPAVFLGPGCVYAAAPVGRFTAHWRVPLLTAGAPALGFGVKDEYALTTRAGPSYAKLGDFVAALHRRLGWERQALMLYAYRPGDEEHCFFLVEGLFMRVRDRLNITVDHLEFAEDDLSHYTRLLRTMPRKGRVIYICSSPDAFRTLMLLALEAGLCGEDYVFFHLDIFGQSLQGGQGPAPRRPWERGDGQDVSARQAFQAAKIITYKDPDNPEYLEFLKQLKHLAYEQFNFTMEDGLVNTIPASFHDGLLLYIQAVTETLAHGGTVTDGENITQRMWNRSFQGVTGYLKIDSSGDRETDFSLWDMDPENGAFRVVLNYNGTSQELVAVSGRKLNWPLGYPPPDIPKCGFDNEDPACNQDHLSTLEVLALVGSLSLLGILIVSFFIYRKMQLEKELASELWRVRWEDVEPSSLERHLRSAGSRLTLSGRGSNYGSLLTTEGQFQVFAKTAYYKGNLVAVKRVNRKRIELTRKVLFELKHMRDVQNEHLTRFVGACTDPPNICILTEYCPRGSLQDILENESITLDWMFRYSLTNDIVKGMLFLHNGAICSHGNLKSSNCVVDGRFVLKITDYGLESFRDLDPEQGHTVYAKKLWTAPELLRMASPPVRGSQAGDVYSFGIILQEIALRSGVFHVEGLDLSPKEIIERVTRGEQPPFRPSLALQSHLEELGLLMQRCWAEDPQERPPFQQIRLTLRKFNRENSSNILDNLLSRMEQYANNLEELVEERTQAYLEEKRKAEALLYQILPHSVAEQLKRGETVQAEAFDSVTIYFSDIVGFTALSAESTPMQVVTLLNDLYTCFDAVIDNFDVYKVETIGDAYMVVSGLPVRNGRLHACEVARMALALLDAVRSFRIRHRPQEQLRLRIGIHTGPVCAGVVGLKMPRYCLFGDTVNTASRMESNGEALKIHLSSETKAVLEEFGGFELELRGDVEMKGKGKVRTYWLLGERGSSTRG
Chain of Atrial natriuretic peptide receptor 2 (Homo sapiens) (P20594 whole entry, looked up): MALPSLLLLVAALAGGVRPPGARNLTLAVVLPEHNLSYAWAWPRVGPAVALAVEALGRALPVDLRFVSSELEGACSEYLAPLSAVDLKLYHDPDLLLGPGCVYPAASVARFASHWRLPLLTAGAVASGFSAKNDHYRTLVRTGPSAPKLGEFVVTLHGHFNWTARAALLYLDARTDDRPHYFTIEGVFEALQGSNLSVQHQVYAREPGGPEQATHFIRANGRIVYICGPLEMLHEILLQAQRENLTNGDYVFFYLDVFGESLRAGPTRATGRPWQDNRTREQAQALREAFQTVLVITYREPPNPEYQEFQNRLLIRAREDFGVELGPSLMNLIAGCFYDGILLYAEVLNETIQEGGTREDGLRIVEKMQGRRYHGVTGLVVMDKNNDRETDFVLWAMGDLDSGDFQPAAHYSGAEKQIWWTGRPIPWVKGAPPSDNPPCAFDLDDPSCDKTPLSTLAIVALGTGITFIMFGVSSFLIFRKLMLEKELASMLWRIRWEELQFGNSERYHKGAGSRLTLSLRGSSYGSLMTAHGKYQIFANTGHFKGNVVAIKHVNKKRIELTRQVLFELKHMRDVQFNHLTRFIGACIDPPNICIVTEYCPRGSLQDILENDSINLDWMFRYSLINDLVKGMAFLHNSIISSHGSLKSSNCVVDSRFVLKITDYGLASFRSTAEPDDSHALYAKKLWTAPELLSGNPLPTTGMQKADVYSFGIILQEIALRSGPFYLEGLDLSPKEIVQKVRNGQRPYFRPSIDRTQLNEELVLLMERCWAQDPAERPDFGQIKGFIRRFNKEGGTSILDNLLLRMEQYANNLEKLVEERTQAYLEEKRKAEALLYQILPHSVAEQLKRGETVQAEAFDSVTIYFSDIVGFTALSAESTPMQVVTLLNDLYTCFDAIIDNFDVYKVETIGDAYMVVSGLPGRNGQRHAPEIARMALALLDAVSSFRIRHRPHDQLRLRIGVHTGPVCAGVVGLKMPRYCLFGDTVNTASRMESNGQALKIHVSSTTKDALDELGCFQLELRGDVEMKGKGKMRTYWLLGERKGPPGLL
Chain of Parathyroid hormone/parathyroid hormone-related peptide receptor (Homo sapiens) (Q03431 whole entry, looked up): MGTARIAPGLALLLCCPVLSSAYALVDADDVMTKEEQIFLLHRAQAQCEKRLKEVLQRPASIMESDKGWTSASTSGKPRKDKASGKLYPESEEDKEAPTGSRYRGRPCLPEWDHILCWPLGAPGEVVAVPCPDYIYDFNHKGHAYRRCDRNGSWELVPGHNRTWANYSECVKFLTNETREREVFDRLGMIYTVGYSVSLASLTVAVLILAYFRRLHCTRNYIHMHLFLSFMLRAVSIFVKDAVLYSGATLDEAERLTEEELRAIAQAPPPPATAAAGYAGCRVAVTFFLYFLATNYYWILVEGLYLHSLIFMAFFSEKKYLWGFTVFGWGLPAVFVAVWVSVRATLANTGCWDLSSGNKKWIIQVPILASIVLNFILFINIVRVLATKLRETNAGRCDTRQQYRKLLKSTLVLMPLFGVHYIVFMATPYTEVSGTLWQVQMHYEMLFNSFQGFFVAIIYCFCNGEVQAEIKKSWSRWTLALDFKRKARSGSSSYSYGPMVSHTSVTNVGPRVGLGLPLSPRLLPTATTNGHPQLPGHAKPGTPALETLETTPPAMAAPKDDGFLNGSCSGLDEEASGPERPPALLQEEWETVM

CN1CCCCC1CCN1c2ccccc2Sc2ccc(S(C)=O)cc21 (stereo not given)
inactive: [1] | [2] | [3] | [4] | [5] | [6]

CC1CC(OC(=O)C(O)c2ccccc2)CC(C)(C)N1C (stereo not given)
inactive: [1] | [2] | [3] | [4] | [5] | [6]

Cc1ccc(C(C)C)cc2c(C)ccc1-2
inactive: [1] | [2] | [3] | [4] | [5] | [6]

O=C(Oc1ccccc1C(=O)O)c1ccccc1O
inactive: [1] | [2] | [3] | [4] | [5] | [6]

[Cl][In]([Cl])[Cl]
inactive: [1] | [2] | [3] | [4] | [5] | [6]

CC[C@@]1(c2ccccc2)NC(=O)N(C)C1=O
inactive: [1] | [2] | [4] | [7] | [5] | [6]

CCCOC(=O)c1ccccc1
inactive: [1] | [2] | [3] | [4] | [5] | [6]

COc1ccccc1O
inactive: [1] | [2] | [4] | [7] | [5] | [6]

CCCCC(CC)COC(=O)c1ccccc1O (stereo not given)
inactive: [1] | [2] | [3] | [4] | [5] | [6]

O=C(O)Cc1sc(-c2ccccc2)nc1-c1ccc(Cl)cc1
inactive: [1] | [2] | [3] | [4] | [6]

CCCn1cnc2c1c(=O)n(CCCCC(C)=O)c(=O)n2C
not listed: [3]
inactive: all other assays above

C[C@H]1O[C@@H](n2cc(F)c(=O)[nH]c2=O)[C@H](O)[C@@H]1O
not listed: [3] | [8] | [9] | [10] | [14]
inactive: all other assays above

CCCCOC(=O)c1ccc(O)cc1
inactive: [1] | [2] | [3] | [4] | [7] | [5] | [6]

CCCCN(CCCC)CC(O)c1cc(Cl)cc2c1-c1ccc(Cl)cc1/C2=C/c1ccc(Cl)cc1 (stereo not given)
inactive: [1] | [2] | [4] | [11] | [7] | [5] | [6]
